# Test results from PMC7862700, “An all-to-all approach to the identification of sequence-specific readers for epigenetic DNA modifications on cytosine”.
# Key:
# Assay in all cases: DAPPL (digital affinity profiling via proximity ligation, sequencing); 10 mM Tris-HCl pH 7.5, 50 mM NaCl, 1 mM DTT, 4% glycerol, room temperature, 30 min; GST-TFs on glutathione beads, 16-mer random dsDNA library, 0.1% formaldehyde crosslink after washing; high values mean tight binding
# FEV = target: T1, FEV (Homo sapiens, UniProt Q99581 1-238); details: protein: recombinant; tags: N-terminal GST; dsDNA, one strand shown
# T1 sequence: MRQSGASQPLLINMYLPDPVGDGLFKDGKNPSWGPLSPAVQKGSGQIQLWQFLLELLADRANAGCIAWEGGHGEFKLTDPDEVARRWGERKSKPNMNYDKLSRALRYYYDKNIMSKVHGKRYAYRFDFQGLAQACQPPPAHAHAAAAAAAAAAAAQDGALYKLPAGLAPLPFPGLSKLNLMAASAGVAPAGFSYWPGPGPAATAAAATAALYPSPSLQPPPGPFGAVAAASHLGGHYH
# In short: (§1)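 Binding signal is given per hexamer as its read frequency for a factor divided by its frequency in the tag-only sample. GST-fused human transcription factors were expressed in yeast, captured on glutathione beads, barcoded with DNA and pooled with that sample, then incubated with 200 nmole of a 16-mer random double-stranded DNA library in Tris/NaCl/DTT/glycerol buffer for 30 min at room temperature. The pools were then washed, crosslinked, proximity-ligated, amplified by PCR and sequenced on an Illumina NextSeq500.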
# ETV5 = ETV5 (Homo sapiens, UniProt P41161 1-510); details: protein: recombinant; tags: N-terminal GST; dsDNA, one strand shown
# In short: as §1
# HSF1 = HSF1 (Homo sapiens, UniProt Q00613 1-529); details: protein: recombinant; tags: N-terminal GST; chain copies: 3; dsDNA, one strand shown
# In short: as §1
# SPIC = target: T2, SPIC (Homo sapiens, UniProt Q8N5J4 1-248); details: protein: recombinant; tags: N-terminal GST; dsDNA, one strand shown
# T2 sequence: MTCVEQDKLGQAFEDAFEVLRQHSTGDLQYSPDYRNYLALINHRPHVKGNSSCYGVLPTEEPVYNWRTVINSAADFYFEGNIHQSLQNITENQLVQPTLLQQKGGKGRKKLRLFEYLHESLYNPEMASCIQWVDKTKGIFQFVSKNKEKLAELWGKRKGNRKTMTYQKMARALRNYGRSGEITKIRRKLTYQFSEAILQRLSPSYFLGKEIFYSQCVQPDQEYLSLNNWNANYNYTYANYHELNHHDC
# In short: as §1
# ELF4 = ELF4 (Homo sapiens, UniProt Q99607 1-663); details: protein: recombinant; tags: N-terminal GST; dsDNA, one strand shown
# In short: as §1
# ELK4 = target: T3, ELK4 (Homo sapiens, UniProt P28324-2 1-405); details: protein: recombinant; tags: N-terminal GST; dsDNA, one strand shown
# T3 sequence: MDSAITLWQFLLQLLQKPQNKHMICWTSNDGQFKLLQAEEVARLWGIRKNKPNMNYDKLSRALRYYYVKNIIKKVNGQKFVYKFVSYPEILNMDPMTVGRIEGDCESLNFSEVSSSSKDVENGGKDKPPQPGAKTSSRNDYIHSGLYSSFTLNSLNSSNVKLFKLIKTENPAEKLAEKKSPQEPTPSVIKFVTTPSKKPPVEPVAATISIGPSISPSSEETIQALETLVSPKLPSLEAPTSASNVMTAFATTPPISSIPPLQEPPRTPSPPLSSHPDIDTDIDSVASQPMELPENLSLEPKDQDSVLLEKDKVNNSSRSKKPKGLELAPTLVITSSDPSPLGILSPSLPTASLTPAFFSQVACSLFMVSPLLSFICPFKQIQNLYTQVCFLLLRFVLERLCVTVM
# In short: as §1
# ETV2 = target: T4, ETV2 (Homo sapiens, UniProt O00321 1-342); details: protein: recombinant; tags: N-terminal GST; dsDNA, one strand shown
# T4 sequence: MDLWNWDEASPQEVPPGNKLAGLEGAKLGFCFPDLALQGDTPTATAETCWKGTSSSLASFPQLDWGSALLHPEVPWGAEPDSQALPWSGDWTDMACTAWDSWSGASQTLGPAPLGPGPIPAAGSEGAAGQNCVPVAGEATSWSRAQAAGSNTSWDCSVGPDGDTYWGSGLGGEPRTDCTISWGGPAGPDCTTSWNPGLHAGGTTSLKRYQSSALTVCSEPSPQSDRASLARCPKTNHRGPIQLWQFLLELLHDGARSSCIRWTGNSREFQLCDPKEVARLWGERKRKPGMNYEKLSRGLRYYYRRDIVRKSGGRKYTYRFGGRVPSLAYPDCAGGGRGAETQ
# In short: as §1
# ELF3 = target: T5, ELF3 (Homo sapiens, UniProt P78545 1-371); details: protein: recombinant; tags: N-terminal GST; dsDNA, one strand shown
# T5 sequence: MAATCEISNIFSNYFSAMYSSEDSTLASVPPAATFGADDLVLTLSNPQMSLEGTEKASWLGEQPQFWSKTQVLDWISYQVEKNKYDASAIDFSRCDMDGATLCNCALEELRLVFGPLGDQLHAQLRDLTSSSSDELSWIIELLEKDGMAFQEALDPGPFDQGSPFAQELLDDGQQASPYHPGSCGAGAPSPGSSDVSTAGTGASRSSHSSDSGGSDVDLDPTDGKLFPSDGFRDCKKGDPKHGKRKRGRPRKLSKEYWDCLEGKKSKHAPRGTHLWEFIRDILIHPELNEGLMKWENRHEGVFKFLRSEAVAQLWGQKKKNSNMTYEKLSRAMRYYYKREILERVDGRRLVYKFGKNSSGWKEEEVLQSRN
# In short: as §1
# CRX = CRX (Homo sapiens, UniProt O43186 1-299); details: protein: recombinant; tags: N-terminal GST; dsDNA, one strand shown
# In short: as §1
# ETV1 = ETV1 (Homo sapiens, UniProt P50549 1-477); details: protein: recombinant; tags: N-terminal GST; dsDNA, one strand shown
# In short: as §1
# ERF = target: T6, ERF (Homo sapiens, UniProt P50548 1-548); details: protein: recombinant; tags: N-terminal GST; dsDNA, one strand shown
# T6 sequence: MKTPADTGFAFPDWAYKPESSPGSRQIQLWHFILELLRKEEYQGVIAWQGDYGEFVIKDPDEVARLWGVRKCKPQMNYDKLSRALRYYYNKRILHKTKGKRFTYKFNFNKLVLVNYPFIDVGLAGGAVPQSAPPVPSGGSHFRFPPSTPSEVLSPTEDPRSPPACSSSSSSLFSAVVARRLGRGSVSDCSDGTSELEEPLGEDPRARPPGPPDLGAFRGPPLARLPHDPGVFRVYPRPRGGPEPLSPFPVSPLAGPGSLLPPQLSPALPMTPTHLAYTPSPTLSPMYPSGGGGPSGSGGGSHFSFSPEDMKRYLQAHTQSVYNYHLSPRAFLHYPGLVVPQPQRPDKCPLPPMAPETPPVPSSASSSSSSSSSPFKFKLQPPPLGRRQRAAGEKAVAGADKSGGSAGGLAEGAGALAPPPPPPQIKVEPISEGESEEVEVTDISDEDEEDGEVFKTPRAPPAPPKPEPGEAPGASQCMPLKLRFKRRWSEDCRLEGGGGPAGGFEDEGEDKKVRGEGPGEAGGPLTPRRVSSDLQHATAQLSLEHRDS
# In short: as §1
# ETV3L = target: T7, ETV3L (Homo sapiens, UniProt Q6ZN32 1-361); details: protein: recombinant; tags: N-terminal GST; dsDNA, one strand shown
# T7 sequence: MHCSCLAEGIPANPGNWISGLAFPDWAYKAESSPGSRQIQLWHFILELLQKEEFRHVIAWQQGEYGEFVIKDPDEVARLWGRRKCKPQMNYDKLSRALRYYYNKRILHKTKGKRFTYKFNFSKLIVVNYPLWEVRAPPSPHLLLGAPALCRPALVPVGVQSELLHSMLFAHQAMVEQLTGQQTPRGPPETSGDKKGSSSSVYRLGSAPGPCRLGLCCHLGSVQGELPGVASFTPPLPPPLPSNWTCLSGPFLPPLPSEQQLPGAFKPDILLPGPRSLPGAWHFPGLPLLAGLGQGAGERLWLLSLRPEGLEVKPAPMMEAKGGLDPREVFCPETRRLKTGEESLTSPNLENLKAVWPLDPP
# In short: as §1
# ETS2 = target: T8, ETS2 (Homo sapiens, UniProt P15036 1-469); details: protein: recombinant; tags: N-terminal GST; dsDNA, one strand shown
# T8 sequence: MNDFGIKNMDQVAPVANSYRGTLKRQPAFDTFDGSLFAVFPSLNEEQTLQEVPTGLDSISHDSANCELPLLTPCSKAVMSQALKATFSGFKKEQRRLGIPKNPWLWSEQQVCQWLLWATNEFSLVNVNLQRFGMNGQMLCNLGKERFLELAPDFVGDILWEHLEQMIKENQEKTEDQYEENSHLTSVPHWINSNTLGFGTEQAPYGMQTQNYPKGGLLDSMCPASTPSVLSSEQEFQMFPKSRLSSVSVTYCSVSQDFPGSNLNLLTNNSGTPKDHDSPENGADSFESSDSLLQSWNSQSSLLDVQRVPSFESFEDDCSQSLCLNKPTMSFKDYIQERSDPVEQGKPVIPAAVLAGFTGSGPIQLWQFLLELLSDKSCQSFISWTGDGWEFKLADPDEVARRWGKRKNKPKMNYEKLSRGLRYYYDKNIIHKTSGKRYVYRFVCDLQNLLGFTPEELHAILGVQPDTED
# In short: as §1
# SPDEF = target: T9, SPDEF (Homo sapiens, UniProt O95238 1-335); details: protein: recombinant; tags: N-terminal GST; dsDNA, one strand shown
# T9 sequence: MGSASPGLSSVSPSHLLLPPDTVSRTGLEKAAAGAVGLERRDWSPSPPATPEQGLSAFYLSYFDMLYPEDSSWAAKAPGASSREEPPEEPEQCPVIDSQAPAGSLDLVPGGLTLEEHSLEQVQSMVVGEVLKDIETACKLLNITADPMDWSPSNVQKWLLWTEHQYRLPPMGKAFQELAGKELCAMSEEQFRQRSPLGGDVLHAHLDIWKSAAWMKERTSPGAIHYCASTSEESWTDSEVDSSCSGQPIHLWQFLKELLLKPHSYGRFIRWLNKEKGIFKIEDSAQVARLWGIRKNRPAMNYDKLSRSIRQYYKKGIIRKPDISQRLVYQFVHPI
# In short: as §1
# ETV7 = target: T10, ETV7 (Homo sapiens, UniProt Q9Y603 1-341); details: protein: recombinant; tags: N-terminal GST; dsDNA, one strand shown
# T10 sequence: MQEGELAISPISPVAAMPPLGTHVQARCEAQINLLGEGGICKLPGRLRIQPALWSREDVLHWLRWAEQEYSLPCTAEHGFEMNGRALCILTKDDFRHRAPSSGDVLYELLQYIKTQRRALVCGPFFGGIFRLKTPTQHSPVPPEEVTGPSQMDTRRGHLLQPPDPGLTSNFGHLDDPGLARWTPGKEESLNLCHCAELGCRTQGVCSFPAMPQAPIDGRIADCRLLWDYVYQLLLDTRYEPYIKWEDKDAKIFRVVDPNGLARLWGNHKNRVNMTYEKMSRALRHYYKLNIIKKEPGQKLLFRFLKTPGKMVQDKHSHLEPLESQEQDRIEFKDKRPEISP
# In short: as §1
# ELF5 = target: T11, ELF5 (Homo sapiens, UniProt Q9UKW6-2 1-255); details: protein: recombinant; tags: N-terminal GST; dsDNA, one strand shown
# T11 sequence: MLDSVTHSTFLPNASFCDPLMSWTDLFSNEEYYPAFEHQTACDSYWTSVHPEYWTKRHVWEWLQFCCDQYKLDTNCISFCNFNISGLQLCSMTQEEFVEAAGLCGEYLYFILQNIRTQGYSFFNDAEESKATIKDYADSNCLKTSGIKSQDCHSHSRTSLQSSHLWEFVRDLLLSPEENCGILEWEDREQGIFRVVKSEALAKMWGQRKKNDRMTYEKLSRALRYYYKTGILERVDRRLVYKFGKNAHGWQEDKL
# In short: as §1
# ETV3 = target: T12, ETV3 (Homo sapiens, UniProt P41162-2 1-143); details: protein: recombinant; tags: N-terminal GST; dsDNA, one strand shown
# T12 sequence: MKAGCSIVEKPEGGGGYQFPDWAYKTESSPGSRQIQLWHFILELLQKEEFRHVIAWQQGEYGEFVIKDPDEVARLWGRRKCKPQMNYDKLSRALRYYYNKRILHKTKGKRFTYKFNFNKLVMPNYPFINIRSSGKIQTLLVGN
# In short: as §1
# ETV6 = ETV6 (Homo sapiens, UniProt P41212 1-452); details: protein: recombinant; tags: N-terminal GST; dsDNA, one strand shown
# In short: as §1
# Sequence of HSF1 (Q00613 whole entry): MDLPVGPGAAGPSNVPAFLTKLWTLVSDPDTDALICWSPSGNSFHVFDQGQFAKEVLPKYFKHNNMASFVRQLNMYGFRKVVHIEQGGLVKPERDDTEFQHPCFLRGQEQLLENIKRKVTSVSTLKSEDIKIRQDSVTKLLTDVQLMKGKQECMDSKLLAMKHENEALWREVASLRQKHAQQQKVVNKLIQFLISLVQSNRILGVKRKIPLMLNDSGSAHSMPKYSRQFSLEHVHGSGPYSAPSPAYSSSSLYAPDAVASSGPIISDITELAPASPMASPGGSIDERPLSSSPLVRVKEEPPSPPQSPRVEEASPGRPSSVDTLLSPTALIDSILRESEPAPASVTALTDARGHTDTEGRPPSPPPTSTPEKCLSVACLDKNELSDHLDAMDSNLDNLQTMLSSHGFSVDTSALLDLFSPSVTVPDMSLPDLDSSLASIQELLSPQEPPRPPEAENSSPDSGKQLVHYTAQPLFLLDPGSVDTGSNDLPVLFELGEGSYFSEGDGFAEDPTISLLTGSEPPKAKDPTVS
# Sequence of ETV6 (P41212 whole entry): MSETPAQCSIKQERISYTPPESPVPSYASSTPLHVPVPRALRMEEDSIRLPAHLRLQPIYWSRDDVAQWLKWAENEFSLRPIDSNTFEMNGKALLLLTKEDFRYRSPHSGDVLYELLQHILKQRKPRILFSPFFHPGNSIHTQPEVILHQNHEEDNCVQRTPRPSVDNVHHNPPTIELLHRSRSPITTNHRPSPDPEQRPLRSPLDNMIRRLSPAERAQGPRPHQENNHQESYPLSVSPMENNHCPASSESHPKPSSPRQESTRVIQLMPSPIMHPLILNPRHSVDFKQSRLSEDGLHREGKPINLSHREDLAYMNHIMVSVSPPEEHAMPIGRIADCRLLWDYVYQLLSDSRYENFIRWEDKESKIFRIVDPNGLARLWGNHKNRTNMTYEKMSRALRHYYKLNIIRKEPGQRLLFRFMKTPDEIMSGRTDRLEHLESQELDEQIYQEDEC
# Sequence of ETV5 (P41161 whole entry): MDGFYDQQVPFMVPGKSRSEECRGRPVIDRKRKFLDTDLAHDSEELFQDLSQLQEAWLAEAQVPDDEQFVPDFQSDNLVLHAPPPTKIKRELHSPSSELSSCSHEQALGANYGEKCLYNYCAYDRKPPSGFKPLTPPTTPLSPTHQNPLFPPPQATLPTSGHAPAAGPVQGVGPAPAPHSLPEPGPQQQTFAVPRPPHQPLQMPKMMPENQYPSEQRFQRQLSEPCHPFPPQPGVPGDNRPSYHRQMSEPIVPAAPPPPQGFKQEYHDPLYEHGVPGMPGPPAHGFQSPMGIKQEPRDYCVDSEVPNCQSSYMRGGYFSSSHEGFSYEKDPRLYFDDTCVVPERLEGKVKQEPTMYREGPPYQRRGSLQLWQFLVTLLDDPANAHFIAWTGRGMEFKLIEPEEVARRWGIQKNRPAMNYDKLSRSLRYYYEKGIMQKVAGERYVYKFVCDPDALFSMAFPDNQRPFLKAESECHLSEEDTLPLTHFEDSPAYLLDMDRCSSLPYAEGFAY
# Sequence of ELF4 (Q99607 whole entry): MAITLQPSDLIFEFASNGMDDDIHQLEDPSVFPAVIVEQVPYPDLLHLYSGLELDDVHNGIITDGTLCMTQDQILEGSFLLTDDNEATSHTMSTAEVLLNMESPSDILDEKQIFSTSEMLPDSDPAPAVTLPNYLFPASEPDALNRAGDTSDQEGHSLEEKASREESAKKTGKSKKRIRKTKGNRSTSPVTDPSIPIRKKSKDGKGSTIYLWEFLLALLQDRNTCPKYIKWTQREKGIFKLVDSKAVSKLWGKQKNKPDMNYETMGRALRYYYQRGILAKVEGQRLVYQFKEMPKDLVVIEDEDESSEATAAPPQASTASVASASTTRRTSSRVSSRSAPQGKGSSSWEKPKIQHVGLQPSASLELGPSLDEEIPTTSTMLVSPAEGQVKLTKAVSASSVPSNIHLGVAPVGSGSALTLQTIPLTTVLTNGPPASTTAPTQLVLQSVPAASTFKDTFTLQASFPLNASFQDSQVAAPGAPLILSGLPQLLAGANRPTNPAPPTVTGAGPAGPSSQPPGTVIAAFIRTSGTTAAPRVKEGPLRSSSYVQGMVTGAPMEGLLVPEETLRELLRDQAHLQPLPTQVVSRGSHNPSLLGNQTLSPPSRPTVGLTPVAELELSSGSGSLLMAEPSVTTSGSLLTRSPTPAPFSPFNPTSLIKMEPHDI
# Sequence of CRX (O43186 whole entry): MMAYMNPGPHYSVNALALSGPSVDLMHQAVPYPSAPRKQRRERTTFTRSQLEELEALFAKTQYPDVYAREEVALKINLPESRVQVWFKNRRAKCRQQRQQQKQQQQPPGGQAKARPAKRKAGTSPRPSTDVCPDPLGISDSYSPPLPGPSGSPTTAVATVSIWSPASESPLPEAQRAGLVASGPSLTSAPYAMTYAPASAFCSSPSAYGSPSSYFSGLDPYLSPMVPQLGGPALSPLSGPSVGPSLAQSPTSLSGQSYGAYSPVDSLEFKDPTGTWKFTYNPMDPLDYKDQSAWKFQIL
# Sequence of ETV1 (P50549 whole entry): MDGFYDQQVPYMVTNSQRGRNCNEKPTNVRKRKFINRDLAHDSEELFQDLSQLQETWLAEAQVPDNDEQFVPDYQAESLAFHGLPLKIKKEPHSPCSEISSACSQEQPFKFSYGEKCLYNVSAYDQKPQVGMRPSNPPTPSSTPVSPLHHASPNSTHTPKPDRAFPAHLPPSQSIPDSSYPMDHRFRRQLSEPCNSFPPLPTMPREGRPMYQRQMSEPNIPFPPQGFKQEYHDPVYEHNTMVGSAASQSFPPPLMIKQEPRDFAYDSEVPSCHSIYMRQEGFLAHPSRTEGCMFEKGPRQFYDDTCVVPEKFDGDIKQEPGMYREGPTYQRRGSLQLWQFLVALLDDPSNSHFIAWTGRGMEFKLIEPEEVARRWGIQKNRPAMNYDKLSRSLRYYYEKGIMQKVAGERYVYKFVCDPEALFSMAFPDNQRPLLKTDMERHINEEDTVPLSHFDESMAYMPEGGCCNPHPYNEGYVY
sequence,measurement,setting,value
CCCCCA,binding signal,FEV,"1.21 fold enrichment (6-mer frequency, TF over GST control)"
same,binding signal,ETV5,"1.19 fold enrichment (6-mer frequency, TF over GST control)"
same,binding signal,HSF1,"1.06 fold enrichment (6-mer frequency, TF over GST control)"
same,binding signal,SPIC,"1.16 fold enrichment (6-mer frequency, TF over GST control)"
same,binding signal,ELF4,"1.2 fold enrichment (6-mer frequency, TF over GST control)"
same,binding signal,ELK4,"1.19 fold enrichment (6-mer frequency, TF over GST control)"
same,binding signal,ETV2,"1.4 fold enrichment (6-mer frequency, TF over GST control)"
same,binding signal,ELF3,"1.3 fold enrichment (6-mer frequency, TF over GST control)"
same,binding signal,CRX,"1.02 fold enrichment (6-mer frequency, TF over GST control)"
same,binding signal,ETV1,"1.18 fold enrichment (6-mer frequency, TF over GST control)"
same,binding signal,ERF,"1.06 fold enrichment (6-mer frequency, TF over GST control)"
same,binding signal,ETV3L,"1.21 fold enrichment (6-mer frequency, TF over GST control)"
same,binding signal,ETS2,"1.19 fold enrichment (6-mer frequency, TF over GST control)"
same,binding signal,SPDEF,"1.22 fold enrichment (6-mer frequency, TF over GST control)"
same,binding signal,ETV7,"1.11 fold enrichment (6-mer frequency, TF over GST control)"
same,binding signal,ELF5,"1.24 fold enrichment (6-mer frequency, TF over GST control)"
same,binding signal,ETV3,"1.3 fold enrichment (6-mer frequency, TF over GST control)"
same,binding signal,ETV6,"1.19 fold enrichment (6-mer frequency, TF over GST control)"
